Shiga inhibitor: blocks Shiga toxin action in Vero cells; inhibition, % at 38.7 µM; Vero cells, Shiga toxin protein synthesis inhibition reporter; 290,000 tested, 9.2% active; in the data active = inhibition mostly above about 28%, no sharp cut-off; inactive = mostly below about 43%; note: 0% is about no effect
Vaccinia Venus: vaccinia inhibition (Venus reporter) | Vaccinia virus Venus reporter expression, fluorescence | Potency, µM (top dose mostly 36.5 µM), for the others: top-dose activity change, negative = inhibition, usual class: inhibitors | 330,000 tested, 0.46% active; calls by dose curve; tested in A549 cells; note: potency is the fitted concentration of half-maximal effect; % is set by controls: 0 for no effect and ±100 for the full control effect; nearly all actives have a fitted effect of over 30% in size
MARV entry inh: inhibitors of Marburg virus binding or cell entry; Marburg virus pseudotyped entry inhibition, cell reporter; Potency, µM (highest dose often 37.8 µM), without a hit: at the top dose activity change, negative = inhibition, hits mostly inhibitors; 300,000 tested, 1.8% active; calls by dose curve; tested in HEK293 cells; note: potency is the fitted concentration of half-maximal effect; % is set by controls: 0 for no effect and ±100 for the full control effect
VACV mCherry inh: inhibitors of vaccinia virus infection (mCherry reporter signal); 310,000 tested, 0.63% active; Potency, µM (highest dose often 36.5 µM), without a hit: at the highest dose activity change, negative = inhibition, hits mostly inhibitors; Vaccinia virus mCherry reporter infection, fluorescence; AID 720579; calls by dose curve; tested in A549 cells; note: potency is the fitted concentration of half-maximal effect; % is set by controls: 0 for no effect and ±100 for the full control effect; nearly all actives have a fitted effect of over 35% in size
LASV entry inh: blocks Lassa virus binding to or entry into cells. Lassa virus pseudotype entry inhibition, cell reporter. Potency, µM (highest dose often 37.9 µM), inactives show at the top dose activity change, negative = inhibition, most hits filed as inhibitors. 300,000 tested, 1.2% active; calls by dose curve; tested in HEK293 cells; note: potency is the fitted concentration of half-maximal effect; % is set by controls: 0 for no effect and ±100 for the full control effect; nearly all actives have a fitted effect of over 50% in size
Cycloheximide cs: affects cycloheximide protein synthesis inhibition readout, counter-screen | cell reporter, cycloheximide protein synthesis inhibition counterscreen | max response, % | 300,000 tested, 12% active; in the data active = max response mostly above about 13%, no sharp cut-off; inactive = mostly below about 14%; note: read at 38.3 µM for the half of the compounds with a filed dose; 0% is about no effect
Numbers without * were called inactive; i = inactive; ? = inconclusive; . = no result shown; + = active, no number; [ ] = another dose, or the depositor's remark. Only a selection was taken, and hits are over-represented in it overall.

SMILES | Shiga inhibitor | Vaccinia Venus | MARV entry inh | VACV mCherry inh | LASV entry inh | Cycloheximide cs
CC1CCCc2sc3nc(NCc4ccco4)n4ncnc4c3c21 (stereo not drawn) | 55.4 | -22.0% | ? | . | -3.8% | 23.5*
O=C(NC(=S)Nc1ccccc1O)c1ccc(-c2ccc(Cl)cc2)o1 | -3.8 | ? | 11.4% | -26.6% | 3.4% | -2.4
Cc1oc(-c2ccccc2)nc1Cn1cccc1C1=NC(c2ccccc2)CO1 (stereo not drawn) | -2.7 | -32.8% | 20µM* | ? | ? | -2.4
Cc1ccc2nc(NC(=O)c3ccco3)sc2c1 | 14.9 | ? | 4.47µM* | . | 1µM* | 29.6*
Cc1nonc1CN(C)C(=O)C1CC12CCN(C(=O)/C=C/c1cccc(Cl)c1)CC2 (stereo not drawn) | . | -10.1% | . | -0.1% | . | .
O=C(Nc1ccccc1)Nc1ccc(F)c([N+](=O)[O-])c1 | 46.2* | ? | ? | -19.7% | -11.2% | 45.3*
Cc1ccc(NC(=O)/C(C#N)=C/c2cccs2)c(C)c1 | 100.8* | -17.6% | ? | . | ? | 50.0*
Cc1cc[n+](CC#N)cc1 | . | -11.6% | . | -14.1% | . | .
CCCS(=O)(=O)N1CC(=O)N(c2ccc(C)c(Cl)c2)C(C)(C(=O)NC2CCCCCC2)C1 (stereo not drawn) | . | -6.6% | . | i | 0.8%[46.1 µM] | .
Cc1ccc(C(=O)NCCc2cccc(Cl)c2)cc1[N+](=O)[O-] | + | -5.1% | -54.1% | i | 21.4% | 37.9*
COc1ccc(OCC(=O)N/N=C(\C)c2cccs2)cc1 | -5.1 | . | . | . | . | -0.8
C=Cc1c(C)/c2[n-]/c1=C\c1[n-]c(c(CC)c1C)/C=c1\[n-]c3c(c1C)C(=O)C(C(=O)[O-])C=3c1[n-]c(c(C)c1CCC(=O)[O-])\C=2.[Cu].[Na+].[Na+] (stereo not drawn) | . | . | 31.5µM* | . | ? | .
O=C(O)c1ccccc1C(=O)Nc1nc(-c2ccc3ccccc3c2)cs1 | 65.9* | . | . | . | . | 36.4*
Cc1ccnc(NC(=O)c2cccc(OC(F)F)c2)n1 | 69.1* | 10.5% | ? | -5.4% | 4.5%[46.1 µM] | 20.2
CN(C)CCCOC(=O)c1sc2ccccc2c1Cl | 59.4* | -4.0% | ? | i | -13.0%[46.1 µM] | 39.4*
Cc1cc(NC(=O)c2nn(C)c(C)c2[N+](=O)[O-])no1 | 17.5 | -22.0% | -2.9% | ? | 4.3% | -1.6
NCC12CC3CC(C1)CC(CN)(C3)C2 | -11.6 | . | 18.3µM* | . | -11.8% | -10.0
Clc1ccc(-n2ncc3c(N4CCCCCC4)ncnc32)cc1 | 32.6 | -8.0% | . | i | . | 21.2*
O=C(Cc1c(F)cccc1Cl)N/N=C/c1cccs1 | -4.3 | -23.1% | 19.4%[46.1 µM] | -1.5% | 4.5%[46.1 µM] | 13.6
CCn1c(C)c(C(=O)NCCc2ccccc2)c2cc(OC)ccc21 | 18.5 | -18.4% | -28.5% | i | ? | 18.5*
Cc1ccc(-c2cccc(NC(=O)C3C(C(=O)O)[C@@H]4C=C[C@H]3C4)c2)o1 (stereo partly drawn) | 32.5* | -15.2% | 2.9% | . | -13.4% | 18.2
O=C(Nc1ccc(Cl)cc1F)c1cc(S(=O)(=O)NCc2ccc3c(c2)OCO3)ccc1F | . | -14.1% | . | i | 7.5%[46.1 µM] | .
Cc1nn(-c2ccccc2)c(N)c1N=Nc1ccccc1 | 76.8* | -22.1% | ? | ? | ? | 74.0*
CCN(Cc1ccncc1)Cc1ccc2c(c1)CN(C(=O)c1ccc(OC)cc1)CCO2 | . | 2.4% | . | -10.7% | . | .
Oc1[nH]c2ccccc2c1C=Nc1ccc2c(c1)OCO2 | 68.0* | ? | ? | ? | ? | 64.9*
SMILES | Shiga inhibitor | Vaccinia Venus | MARV entry inh | VACV mCherry inh | LASV entry inh | Cycloheximide cs
C=CCc1ccc(OCC(O)CN2CCN(c3ccccc3OC)CC2)c(OC)c1 (stereo not drawn) | 12.4 | . | . | . | . | -3.0
COc1ccc(NC(=O)c2ccc(Br)o2)cc1 | 95.7* | -8.2% | 8.4% | -3.6% | ? | 35.7*
Cc1cccc(NS(=O)(=O)c2ccc3c(c2)CCN3C(=O)C2CCC2)c1 | . | -25.3% | ? | -22.6% | ? | .
Cc1cccc(-n2ncc3c(N4CC(C)CC(C)C4)ncnc32)c1 (stereo not drawn) | 79.5* | -8.2% | . | 6.5% | . | 39.2*
Cc1cc(NC(=O)NC(=O)c2cccc(OC(F)(F)C(F)F)c2)n[nH]1 | 68.8* | -6.4% | 10.6% | -5.7% | 11.4% | 26.6*
COc1ccccc1CNC(=O)C1(C)CCN1C(=O)C1(c2ccccc2)CC1 (stereo not drawn) | . | -4.2% | . | -18.4% | . | .
CC(=O)Nc1cc(-c2ccc(F)cc2)[nH]n1 | 129.1 | -13.0% | 2.7%[46.1 µM] | i | 10.4% | 24.0*
COc1ccccc1C(=O)N=C1SC2CS(=O)(=O)CC2N1c1ccccc1 (stereo not drawn) | 22.4 | 7.3% | 0.4%[46.1 µM] | 12.9% | . | 9.8*
COc1ccc(NC(=O)CCS(=O)(=O)c2nc(-c3cccs3)cc(C(F)(F)F)n2)cc1OC | . | -10.8%[7.34 µM] | ? | -8.2%[7.34 µM] | ? | .
O=C(c1[nH]ncc1-c1cccc(Br)c1)C1CO1 (stereo not drawn) | 13.5 | -15.4% | ? | i | ? | +
Clc1cccc(Nc2ncnc3c2cnn3-c2ccccc2)c1 | 44.5* | ? | . | ? | . | 40.1*
CCN(CC)CCCNC(=O)c1sc2nc3n(c(=O)c2c1C)CCCCC3 | . | -4.5% | . | -2.5% | 1.2%[46.1 µM] | .
Cc1ccc(C(=O)c2oc3ccccc3c2NC(=O)COc2ccccc2C)cc1 | . | -0.9% | 0.8%[46.1 µM] | -14.9% | -5.9%[46.1 µM] | .
C[S+](=O)([O-])c1sc(C(=O)NC(=S)NC2CCC(OC(F)(F)F)CC2)c2c1C=CCC2 (stereo not drawn) | . | . | -2.0%[46.1 µM] | . | . | .
COc1ccc(-c2sc3ccccc3c2-c2ccc(OCCN3CCCCC3)cc2)cc1 | . | -17.3% | . | -13.9% | . | .
O=C(Cn1ccn(-c2ccc(F)c(F)c2)c(=O)c1=O)NCc1ccccc1 | . | -1.2% | . | -5.5% | -4.7%[46.1 µM] | .
Cc1nc2sccn2c1CN1CCOc2ccc(CN3CCN(c4ccc(F)cc4)CC3)cc2C1 | . | -22.5% | . | -21.0% | . | .
Cc1ccc(S(=O)(=O)/N=c2\scc(C)n2C)cc1 | . | -14.2% | . | i | . | .
Cc1ccc(C)c(N2CCN(C(=O)CCc3nnc4n(CC(C)C)c(=O)c5ccccc5n34)CC2)c1 | . | -19.8% | -16.0%[46.1 µM] | -24.4% | . | .
O=C(NCC(c1ccc2c(c1)OCO2)N1CCOCC1)c1cccc(Cl)c1 (stereo not drawn) | . | 3.8% | . | -13.1% | -5.4%[46.1 µM] | .
Cc1cccc(-c2nc(-c3ccncc3)no2)c1 | 132.8* | -10.8% | ? | i | 10µM* | 40.1*
COc1cccc(C(=O)NC2CCN(C(=O)N3c4ccccc4Sc4ccccc43)CC2)c1 | -5.1 | -14.1% | 10.3µM* | -20.0% | ? | 4.1
Cc1ccc(NC(=O)Cn2c(=O)n(Cc3ccccc3)c(=O)c3c2c2cc(C)ccc2n3C)cc1 | . | 0.1% | . | -9.7% | 18.7%[46.1 µM] | .
C[n+]1nc(Nc2cccc3ccccc23)sc1-c1ccc(C(=O)O)cc1 | 35.4* | . | . | . | . | 17.5*
Nc1nonc1C(=O)N/N=C/c1cc2c(cc1[N+](=O)[O-])OCO2 | 32.6 | -6.6% | ? | -12.9% | 8.9%[46.1 µM] | 7.9
O=C(O)c1cc(N/N=C/c2ccc(OCc3ccccc3)cc2)ccc1Cl | 149.0* | -7.0% | ? | i | 4.4% | 72.4*
COC(=O)C1CC(c2ccccc2)N(c2ccccc2)O1 (stereo not drawn) | . | -8.1% | . | i | . | .
COC(=O)c1c(-c2ccc(C)cc2)csc1NC(=O)Cc1ccc(OC)c(OC)c1 | 6.8 | -21.0% | ? | -21.9% | ? | -0.4
N#Cc1c(NC(=O)CSc2ncn[nH]2)sc2c1CCCCC2 | -34.9 | ? | 0.461µM* | ? | -82.4%[14.3 µM] | -7.8
O=C(COc1ccc(Cl)cc1)Nc1sc2c(c1C(=O)Nc1cccc(Cl)c1)CCCC2 | . | -12.0%[7.34 µM] | . | -17.3%[7.34 µM] | 5.1%[46.1 µM] | .

Assay outcomes from PubChem BioAssay.
